Holding throughout (experiment): NCI-60 one-dose screen, 48 h (100 = growth as untreated, 0 = no growth, -100 = all killed)
What all share (conditions): 10 µM unless noted

The test system of assay [1] is HCT-15 colon.
In assay [2] the test system is SNB-75 CNS.
In assay [3] the test system is SNB-19 CNS.
Assay [4] deals with U251 CNS.
Assay [5] has as its system PC-3 prostate.
Assay [6] has as its system SK-MEL-5 melanoma.
Assay [7] relates to UACC-62 melanoma.
Assay [8] deals with LOX IMVI melanoma.
In assay [9] the test system is SK-MEL-28 melanoma.
Assay [10] relates to SK-MEL-2 melanoma.
The test system of assay [11] is EKVX NSCLC.
For assay [12], the system named is SN12C renal.
The test system of assay [13] is UO-31 renal.
The test system of assay [14] is TK-10 renal.
The subject of assay [15] is ACHN renal.
Assay [16] has as its system CAKI-1 renal.
The test system of assay [17] is A498 renal.
In assay [18] the test system is CCRF-CEM leukemia.
In assay [19] the test system is MOLT-4 leukemia.
Assay [20] relates to HT29 colon.

The panel holds about 83,000 compounds, 20% with a hit somewhere; the sample as a whole holds those more often.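 In brief: 96-well plates, 48 h treatment, single concentration, percent growth endpoint.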 Unmarked numbers belong to inactive results. The source made the active and inactive calls. The calls were made as follows: active = growth percent below 10; inactive = the rest.

Take `ICCC(c1ccccc1)(c1ccccc1)c1ccccc1`: the growth was 27.7% in [1]; 50.3% in assay [2]; 65.3% in assay [3]; 23% in [4]; 49.4% in assay [5]; -49.5% (active) in assay [6]. For the same compound, the growth was -35.3% (active) in [7]; 16.3% in assay [8]; -70% (active) in assay [9]; 48.7% in [10]; 88.4% in assay [11]; 69.7% in assay [12]. The growth in assay [13] is 49.6%; in assay [14], 73.5%; in [15], 68.9%; in [16], 74.9%; in assay [17], 51.7%; in assay [18] it was 31.6%. Moreover, in assay [19], the growth is 39.4%.

`c1ccc(-c2nc(Nc3nccnn3)c3ccccc3n2)cc1`: the growth in [1] was 98.2%; in [20], 98.8%; in assay [3] it was 93.6%; in [4] it was 92.9%; in assay [5], 101%; in assay [7], 87.8%. The growth was 96% in assay [8]; 103% in assay [9]; 112% in assay [10]; 88.4% in [11]; 96.7% in [12]; 89.8% in [13]. In addition, the growth in assay [14] was 155%; in [15], 103%; in assay [16], 84.9%; in [18], 93.2%; in assay [19], 100%.

Turning to `O=C1/C=C/[C@@H](O)[C@@H]2C[C@@H](O)C[C@H]2/C=C/CCC[C@H](CO)O1`, the growth is 26.2% in assay [1]; 35.7% in assay [2]; 48.8% in assay [3]; 24.1% in [4]; 39.5% in assay [5]; -88% (active) in [6]. Moreover, the growth in assay [7] is 15.8%; in [8] it was -44.8% (active); in assay [9], -18.8% (active); in assay [11], 36.4%; in assay [12], 43.9%; in assay [13], 11.2%. The growth was 19.8% in [15], 17.9% in assay [16], 22.3% in assay [18] and -16.9% (active) in assay [19].

For `N/C(=N\c1nc2ccccc2s1)NC(=O)Nc1ccccc1Cl`, the growth in [1] was 23.9%; in assay [20], 5.03% (active); in assay [3], 37.4%; in assay [4], 19.1%; in assay [5], 27.8%; in assay [7] it was 26.7%. Besides, the growth was 36.2% in [8]; 46.8% in [9]; 18.8% in assay [10]; 54.2% in assay [13]; 69.4% in assay [14]; 42.2% in [15]. In addition, the growth in assay [16] is 32.7%; in assay [18], 12.9%; in assay [19] it was 13.9%.

With `COc1ccc(C(=O)COc2cccc(/C=C3\CSc4ccc(Cl)cc4C3=O)c2)cc1`, the growth in [1] is 70.4%; in assay [2], 99.3%; in assay [3], 91.3%; in [4] it was 71.1%; in assay [5] it was 61.9%; in assay [6], 67.2%. Further, the growth in assay [7] is 71.8%; in assay [8], 33.1%; in assay [9], 114%; in assay [10], 46.9%; in assay [11], 77.9%; in assay [12] it was 90.2%. Also, the growth in [13] is 13.1%; in assay [14], 118%; in assay [15] it was 90.3%; in assay [16], 69.6%; in [17], 94.4%; in assay [18], -21.3% (active). The growth in assay [19] was 7.34% (active).

As for `O=C(c1ccc(N2CCOCC2)cc1[N+](=O)[O-])N1CCOCC1`, the growth in assay [1] is 96.2%; in assay [2], 31.8%; in [3], 96.9%; in assay [4], 105%; in assay [5], 93.6%; in [6], 136%. Besides, the growth in assay [7] was 97%; in assay [8] it was 98.3%; in [9], 96.9%; in assay [10], 17.9%; in assay [11] it was 18.9%; in assay [12], 145%. The growth in assay [13] is 99.4%; in [14], 116%; in [15], 100%; in assay [16], 20.1%; in assay [17], 104%; in [18], 104%.

Regarding `CCOc1cc(/C=C/C(=O)C(C(=O)/C=C/c2ccc(OC(=O)CNc3nnc(C)s3)c(OCC)c2)C(=O)CNc2nnc(C)s2)ccc1OC(=O)CNc1nnc(C)s1`, the growth is -60.1% (active) in assay [1]; -15.8% (active) in [2]; 32.4% in assay [3]; -61.4% (active) in assay [4]; -27.9% (active) in assay [5]; -83.4% (active) in [6]. The growth was -88.7% (active) in [7]; -100% (active) in assay [8]; -68.5% (active) in [9]; 11% in assay [10]; -13.9% (active) in assay [11]; -3.17% (active) in assay [12]. Also, the growth in assay [14] was 32.4%; in assay [15], -85.2% (active); in assay [16], -6.01% (active); in assay [17], -41.7% (active); in [19], -34.3% (active).

On to `Cc1cc(C(=O)Nc2ccc3cc(CN4CCOCC4)ccc3n2)c(C)n1-c1ccccc1`, for which the growth is 40.4% in [1]; 15.5% in [2]; 77% in assay [3]; 46.3% in assay [4]; 4.55% (active) in [5]; -38.1% (active) in assay [6]. Further, the growth in assay [7] is 7.01% (active); in assay [8] it was 24.2%; in assay [9] it was 27.9%; in assay [10] it was 16.6%; in assay [11], 44.9%; in assay [12] it was 73%. In addition, the growth in [13] is 53.3%; in [14], 70.4%; in assay [15], 50.5%; in [16], 49.7%; in assay [17] it was 79.8%; in assay [18] it was 8.79% (active). For the same compound, the growth in assay [19] is -17.4% (active).

As for `Cc1[nH]ccc2cc3nc4ccccc4c3cc12`, the growth in assay [1] was 20.3%; in [2], 40%; in assay [3], 44.9%; in assay [4], 26.4%; in [5] it was 33.4%; in [6], 37.8%. Besides, the growth was 62% in [7]; 12% in assay [8]; 54.5% in assay [9]; 30.7% in assay [11]; 27.8% in assay [12]; 8.89% (active) in assay [13]. In addition, the growth is 15.4% in assay [15]; 52% in assay [16]; 4.99% (active) in [17]; 17.1% in assay [18]; 8.62% (active) in [19].

Values taken from PubChem BioAssay (NCI).
